The AC50 is the concentration at which the activity in the assay is half-maximal.

Data on eight molecules can be found in PubChem BioAssay (EPA / NIEHS).

The target of experiment [1] is rat CYP2C13, Cyp2c13 (gene 171521) (UniProt P20814). The experiment can be described thus: NVS_ADME_rCYP2C13: NovaScreen (NVS) CYP450-related Enzyme Activity (ADME) Assay for rat CYP2C13 (AID 2283121). In a few lines:
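Recombinant rat CYP2C13 with fluorogenic substrate, 0.75 h cell-free incubation; primary screen in duplicate at 10 uM, actives followed in concentration series. Fluorescence loss relative to acetonitrile control indicates inhibition.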

Another experiment relates to rat CYP2B1, gene 24300. The experiment can be described thus: NVS_ADME_rCYP2B1: NovaScreen (NVS) CYP450-related Enzyme Activity (ADME) Assay for rat CYP2B1 (AID 2283117). How it is done:
(§1) NVS_ADME_rCYP2B1 is a biochemical, single-readout assay that uses extracted gene-proteins in a cell-free assay. Measurements were taken 0.75 hour after chemical dosing in a 96-well plate.NVS_ADME_rCYP2B1 is one of one assay component(s) measured or calculated from the NVS_ADME_rCYP2B1 assay. It is designed to make measurements of enzyme activity, a form of enzyme reporter, as detected with fluorescence intensity signals by Fluorescence technology.Data from the assay component NVS_ADME_rCYP2B1 was analyzed into 1 assay endpoint. This assay endpoint, NVS_ADME_rCYP2B1, was analyzed in the positive analysis fitting direction relative to Acetonitrile as the negative control and baseline of activity. Using a type of enzyme reporter, loss-of-signal activity can be used to understand changes in the enzymatic activity as they relate to the gene Cyp2b1. Furthermore, this assay endpoint can be referred to as a primary readout, because this assay has produced multiple assay endpoints where this one serves a enzymatic activity function. To generalize the intended target to other relatable targets, this assay endpoint is annotated to the cyp intended target family, where the subfamily is xenobiotic metabolism.
(§2) Binding assays used specific radioligands (tritiated, iodinated) with non-radioactive competitive displacement ligands in agonist or antagonist protocols (as indicated) and various reference compounds and inhibitors to titrate specific binding to receptors and transporters. Most enzyme assays (CYPs, kinases, phosphatases, proteases, HDACs) used recombinant protein and specific substrates (fluorescence mostly, some colorimetric and radioactive) and inhibitors, followed by a biochemical separation of substrate and product. All assays for the biochemical HTS were initially run in duplicate at a single concentration (10 uM for CYP450 assays and 25 uM for all others). Assay-chemical combinations meeting a pre-defined threshold (e.g., 30% inhibition and other criteria defined below) were then run in singleton concentration-response format with maximum concentration of 20 uM for CYPs and 50 uM for all others. Each assay was run with positive and negative controls, and concurrent controls on every plate. The follow-up (secondary) screen tested active chemical-pairs in concentration series, as well as a few additional assays not tested in the primary screen, some selected negative inactives, and several cases re-run in the concentration series for confirmatory purposes.

Experiment [2] addresses rat CYP2C11, Cyp2c11 (gene 29277) (UniProt P08683). The experiment can be described thus: NVS_ADME_rCYP2C11: NovaScreen (NVS) CYP450-related Enzyme Activity (ADME) Assay for rat CYP2C11 (AID 2283118). On the procedure: as §1, with “NVS_ADME_rCYP2C11” for “NVS_ADME_rCYP2B1”, “0.33” for “0.75”, “plate.NVS_ADME_rCYP2C11” for “plate.NVS_ADME_rCYP2B1”, “NVS_ADME_rCYP2C11,” for “NVS_ADME_rCYP2B1,”, “Cyp2c11.” for “Cyp2b1.”
as §2, with “Assay-chemical combinations meeting a pre-defined threshold (e.g., 30% inhibition and other criteria defined below) were then run in singleton concentration-response format with maximum concentration of 20 uM for CYPs and 50 uM for all others.” left out

Experiment [3] addresses rat CYP2D1, Cyp2d1 (gene 266684) (UniProt P10633). The experiment can be described thus: NVS_ADME_rCYP2D1: NovaScreen (NVS) CYP450-related Enzyme Activity (ADME) Assay for rat CYP2D1 (AID 2283122). On the procedure: as §1, with “NVS_ADME_rCYP2D1” for “NVS_ADME_rCYP2B1”, “plate.NVS_ADME_rCYP2D1” for “plate.NVS_ADME_rCYP2B1”, “NVS_ADME_rCYP2D1,” for “NVS_ADME_rCYP2B1,”, “Cyp2d1.” for “Cyp2b1.”
as §2

In experiment [4] the target is rat CYP2D2, Cyp2d26 (gene 25053) (UniProt P10634). The experiment can be described thus: NVS_ADME_rCYP2D2: NovaScreen (NVS) CYP450-related Enzyme Activity (ADME) Assay for rat CYP2D2 (AID 2283124). On the procedure: as §1, with “NVS_ADME_rCYP2D2” for “NVS_ADME_rCYP2B1”, “plate.NVS_ADME_rCYP2D2” for “plate.NVS_ADME_rCYP2B1”, “NVS_ADME_rCYP2D2,” for “NVS_ADME_rCYP2B1,”, “Cyp2d2.” for “Cyp2b1.”
as §2

The next experiment has as its system rat CYP3A1, gene 25642. The experiment can be described thus: NVS_ADME_rCYP3A1: NovaScreen (NVS) CYP450-related Enzyme Activity (ADME) Assay for rat CYP3A1 (AID 2283126). In a few lines: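 Cell-free recombinant CYP assay with fluorescent substrate, read 0.5 h after dosing. Screened at 10 uM in duplicate, hits at up to 20 uM in concentration-response; loss of signal versus acetonitrile baseline.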

Experiment [5] addresses rat CYP3A2, Cyp3a2 (gene 266682) (UniProt P05183). The experiment can be described thus: NVS_ADME_rCYP3A2: NovaScreen (NVS) CYP450-related Enzyme Activity (ADME) Assay for rat CYP3A2 (AID 2283128). An outline of the steps:
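Cell-free rat CYP3A2 enzyme assay with fluorescent substrate, read 0.5 h after dosing. Primary duplicate screen at 10 uM; actives run in concentration-response up to 20 uM, relative to acetonitrile baseline.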

The subject of another experiment is rat CYP2C6, gene 293989. The experiment can be described thus: NVS_ADME_rCYP2C6: NovaScreen (NVS) CYP450-related Enzyme Activity (ADME) Assay for rat CYP2C6 (AID 2283120). In a few lines: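 Cell-free recombinant rat CYP2C6 with fluorogenic substrate, read by fluorescence 1 h after dosing; acetonitrile as negative control. Primary screen at 10 uM in duplicate, actives then in concentration-response up to 20 uM.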

For experiment [6], the target named is human AMP-activated Protein Kinase, alpha 1 (AMPKa1), PRKAA1 (gene 5562) (UniProt Q13131). The experiment can be described thus: NVS_ENZ_hAMPKa1: NovaScreen (NVS) Enzymatic Assay for human AMP-activated Protein Kinase, alpha 1 (AMPKa1) (AID 2283130). How it is done: NVS_ENZ_hAMPKa1 is a biochemical, single-readout assay that uses extracted gene-proteins in a cell-free assay. Measurements were taken 1 hour after chemical dosing in a 384-well plate.NVS_ENZ_hAMPKa1 is one of one assay component(s) measured or calculated from the NVS_ENZ_hAMPKa1 assay. It is designed to make measurements of enzyme activity, a form of enzyme reporter, as detected with fluorescence intensity signals by Fluorescence and electrophoretic mobility shift technology.Data from the assay component NVS_ENZ_hAMPKa1 was analyzed into 1 assay endpoint. This assay endpoint, NVS_ENZ_hAMPKa1, was analyzed in the positive analysis fitting direction relative to DMSO as the negative control and baseline of activity. Using a type of enzyme reporter, loss-of-signal activity can be used to understand changes in the enzymatic activity as they relate to the gene PRKAA1. Furthermore, this assay endpoint can be referred to as a primary readout, because this assay has produced multiple assay endpoints where this one serves a enzymatic activity function. To generalize the intended target to other relatable targets, this assay endpoint is annotated to the kinase intended target family, where the subfamily is serine/threonine kinase.
as §2

Inconclusive results are not listed. Active and inactive are the calls of the source. The calls were made as follows: active = hit-call score of the fitted dose curve at least 0.9, where 1 is the maximum; inconclusive = response in the unintended direction; inactive = score below 0.9.

rat CYP2C11, Cyp2c11 (gene 29277), sequence (P08683 whole entry, looked up): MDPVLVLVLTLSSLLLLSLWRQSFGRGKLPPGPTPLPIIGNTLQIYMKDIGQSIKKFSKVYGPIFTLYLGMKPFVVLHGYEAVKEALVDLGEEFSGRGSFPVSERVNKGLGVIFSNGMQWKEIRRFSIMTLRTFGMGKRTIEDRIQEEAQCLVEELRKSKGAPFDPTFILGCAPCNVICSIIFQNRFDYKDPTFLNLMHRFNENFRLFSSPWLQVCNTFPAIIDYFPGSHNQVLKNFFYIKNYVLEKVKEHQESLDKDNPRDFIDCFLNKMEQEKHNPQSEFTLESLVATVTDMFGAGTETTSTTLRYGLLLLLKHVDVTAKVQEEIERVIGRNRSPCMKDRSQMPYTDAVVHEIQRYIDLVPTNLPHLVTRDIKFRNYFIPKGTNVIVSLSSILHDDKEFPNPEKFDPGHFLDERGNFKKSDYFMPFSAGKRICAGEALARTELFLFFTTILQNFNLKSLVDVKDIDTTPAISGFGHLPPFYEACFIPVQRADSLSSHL
rat CYP2D2, Cyp2d26 (gene 25053), sequence (P10634 whole entry, looked up): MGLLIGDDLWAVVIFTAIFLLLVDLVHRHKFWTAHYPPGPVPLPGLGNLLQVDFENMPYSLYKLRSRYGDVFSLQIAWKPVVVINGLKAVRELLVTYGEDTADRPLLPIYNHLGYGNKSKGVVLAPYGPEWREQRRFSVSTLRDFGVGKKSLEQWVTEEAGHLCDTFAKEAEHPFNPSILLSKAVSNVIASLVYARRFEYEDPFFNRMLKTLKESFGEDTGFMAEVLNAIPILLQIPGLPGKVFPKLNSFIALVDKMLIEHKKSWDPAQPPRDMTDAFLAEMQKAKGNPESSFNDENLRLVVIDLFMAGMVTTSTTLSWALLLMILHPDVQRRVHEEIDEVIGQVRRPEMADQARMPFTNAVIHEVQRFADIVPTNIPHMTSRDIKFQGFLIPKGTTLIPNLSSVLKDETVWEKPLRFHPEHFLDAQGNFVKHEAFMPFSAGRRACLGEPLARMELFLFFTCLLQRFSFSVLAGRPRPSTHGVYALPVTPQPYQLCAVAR
rat CYP3A2, Cyp3a2 (gene 266682), sequence (P05183 whole entry, looked up): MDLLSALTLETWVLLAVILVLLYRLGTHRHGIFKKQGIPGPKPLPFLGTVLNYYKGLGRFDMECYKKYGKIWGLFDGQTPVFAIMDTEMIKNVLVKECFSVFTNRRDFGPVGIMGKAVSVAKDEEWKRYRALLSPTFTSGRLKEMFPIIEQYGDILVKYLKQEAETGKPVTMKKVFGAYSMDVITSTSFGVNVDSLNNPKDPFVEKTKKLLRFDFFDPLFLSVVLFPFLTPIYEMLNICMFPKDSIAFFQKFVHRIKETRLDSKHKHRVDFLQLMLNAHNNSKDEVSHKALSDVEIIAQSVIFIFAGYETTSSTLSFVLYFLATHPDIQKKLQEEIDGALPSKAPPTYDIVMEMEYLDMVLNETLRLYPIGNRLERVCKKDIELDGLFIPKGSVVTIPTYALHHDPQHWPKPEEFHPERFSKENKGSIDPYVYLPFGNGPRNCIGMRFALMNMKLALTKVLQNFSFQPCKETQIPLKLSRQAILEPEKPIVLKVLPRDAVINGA
rat CYP2D1, Cyp2d1 (gene 266684), sequence (P10633 whole entry, looked up): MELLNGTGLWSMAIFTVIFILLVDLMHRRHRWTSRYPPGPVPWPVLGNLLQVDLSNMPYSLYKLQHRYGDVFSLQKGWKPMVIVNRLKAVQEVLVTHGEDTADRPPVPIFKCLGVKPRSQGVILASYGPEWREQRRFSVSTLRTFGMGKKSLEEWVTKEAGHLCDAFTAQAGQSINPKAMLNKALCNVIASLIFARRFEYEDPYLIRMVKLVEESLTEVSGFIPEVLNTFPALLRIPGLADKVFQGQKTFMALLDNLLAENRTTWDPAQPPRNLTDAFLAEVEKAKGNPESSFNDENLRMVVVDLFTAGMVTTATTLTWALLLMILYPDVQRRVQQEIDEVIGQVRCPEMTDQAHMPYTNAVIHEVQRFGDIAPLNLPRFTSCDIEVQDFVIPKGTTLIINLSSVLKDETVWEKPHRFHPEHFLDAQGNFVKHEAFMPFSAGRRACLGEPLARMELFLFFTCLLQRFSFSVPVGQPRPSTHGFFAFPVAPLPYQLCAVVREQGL
rat CYP2C13, Cyp2c13 (gene 171521), sequence (P20814 whole entry, looked up): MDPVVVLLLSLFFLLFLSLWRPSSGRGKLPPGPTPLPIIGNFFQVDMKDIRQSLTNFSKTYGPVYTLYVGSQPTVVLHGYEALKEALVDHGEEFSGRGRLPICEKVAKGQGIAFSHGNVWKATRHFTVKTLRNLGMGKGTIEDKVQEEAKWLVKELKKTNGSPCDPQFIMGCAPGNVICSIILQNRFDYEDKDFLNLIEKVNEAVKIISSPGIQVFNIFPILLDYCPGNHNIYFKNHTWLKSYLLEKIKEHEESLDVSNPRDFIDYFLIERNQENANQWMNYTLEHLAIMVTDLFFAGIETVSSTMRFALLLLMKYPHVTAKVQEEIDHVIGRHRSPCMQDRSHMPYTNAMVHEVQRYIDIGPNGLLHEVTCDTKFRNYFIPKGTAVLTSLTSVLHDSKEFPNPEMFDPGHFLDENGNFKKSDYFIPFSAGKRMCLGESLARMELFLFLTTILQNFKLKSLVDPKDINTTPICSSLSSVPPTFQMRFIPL
human AMP-activated Protein Kinase, alpha 1 (AMPKa1), PRKAA1 (gene 5562), sequence (Q13131 whole entry, looked up): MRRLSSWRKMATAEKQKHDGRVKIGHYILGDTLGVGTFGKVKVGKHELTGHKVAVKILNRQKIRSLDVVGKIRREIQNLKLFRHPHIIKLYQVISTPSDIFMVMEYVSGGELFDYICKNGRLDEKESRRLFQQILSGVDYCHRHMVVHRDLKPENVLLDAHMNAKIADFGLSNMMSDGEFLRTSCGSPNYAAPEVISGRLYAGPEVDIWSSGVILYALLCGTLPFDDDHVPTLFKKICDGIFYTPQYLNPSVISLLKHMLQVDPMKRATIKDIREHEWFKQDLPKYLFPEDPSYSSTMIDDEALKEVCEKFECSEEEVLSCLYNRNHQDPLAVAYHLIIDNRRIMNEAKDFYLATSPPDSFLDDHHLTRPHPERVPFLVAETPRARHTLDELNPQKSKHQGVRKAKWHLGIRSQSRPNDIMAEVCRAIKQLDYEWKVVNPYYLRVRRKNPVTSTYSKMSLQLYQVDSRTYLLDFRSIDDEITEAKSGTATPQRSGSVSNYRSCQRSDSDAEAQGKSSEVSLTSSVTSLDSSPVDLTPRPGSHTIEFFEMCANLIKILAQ

For `CCC(C)(NC(=O)c1cc(Cl)c(C)c(Cl)c1)C(=O)CCl` (centres undefined), the molecule was called inactive in experiment [1].

With `CC(C)(C)C(O)/C(=C\c1ccc(Cl)cc1Cl)n1cncn1` (centres undefined), the AC50 is 16.4 nM (active) in the experiment on rat CYP2B1, gene 24300; 369 nM (active) in experiment [2]; 0.281 µM (active) in [1]; 0.603 µM (active) in experiment [3]; 0.837 µM (active) in experiment [4]; 0.631 µM (active) in the experiment on rat CYP3A1, gene 25642. Also, the AC50 in experiment [5] is 0.669 µM (active).

In the case of `COP(=S)(OC)Oc1ccc(SC)c(C)c1`, the AC50 with rat CYP2C6, gene 293989 was 1.83 µM (active).

For `O=C(Nc1ccccc1)Nc1cnns1`, the molecule was classed as inactive in experiment [1]. Further, the AC50 is 8.7 µM (active) in [3] and 4.41 µM (active) in experiment [4].

As for `CC[C@H](C)[C@H]1O[C@]2(C=C[C@@H]1C)C[C@@H]1C[C@@H](C/C=C(\C)[C@@H](O[C@H]3C[C@H](OC)[C@@H](O[C@H]4C[C@H](OC)[C@@H](O)[C@H](C)O4)[C@H](C)O3)[C@@H](C)/C=C/C=C3\CO[C@@H]4[C@H](O)C(C)=C[C@@H](C(=O)O1)[C@]34O)O2` (tested in a mixture with another compound), the molecule was called inactive in the experiment with rat CYP2B1, gene 24300. For the same molecule, the AC50 in [1] was 10 µM (active); in experiment [4] it was 2.23 µM (active); with rat CYP3A1, gene 25642, 8.86 µM (active); in experiment [6] it was 31.2 µM (active).

In the case of `Oc1ccc(Cl)cc1Cc1ccccc1`, the AC50 with rat CYP2B1, gene 24300 was 6420 nM (active); in [2] it was 7160 nM (active); in the experiment on rat CYP2C6, gene 293989 it was 5.19 µM (active); in experiment [1], 6.35 µM (active); in [3], 10 µM (active); in experiment [4], 5.11 µM (active). For the same molecule, the AC50 in the experiment with rat CYP3A1, gene 25642 is 8.2 µM (active). In addition, the call in experiment [6] was inactive.

As to `CCCN(CCOc1c(Cl)cc(Cl)cc1Cl)C(=O)n1ccnc1`, the half-maximal activity concentration (AC50) in the experiment with rat CYP2B1, gene 24300 was 33.8 nM (active); in [2], 76.6 nM (active); with rat CYP2C6, gene 293989 it was 0.166 µM (active); in experiment [1], 0.191 µM (active); in [3], 1.22 µM (active); in experiment [4] it was 0.159 µM (active). The AC50 with rat CYP3A1, gene 25642 is 0.549 µM (active); in experiment [5], 1.39 µM (active).

In the case of `CC(C)(C)C(O)C(Oc1ccc(Cl)cc1)n1cncn1` (centres undefined), the AC50 in the experiment with rat CYP2B1, gene 24300 was 5580 nM (active); in experiment [2], 4450 nM (active); in experiment [1], 1.3 µM (active); in the experiment on rat CYP3A1, gene 25642, 5.65 µM (active); in [5], 8.09 µM (active). Besides, in experiment [6], the outcome was inactive.
